From PubChem
Rows were chosen to be rich in hits. Some 1.2% of all compounds tested hit in one or more screens of this group.
NR2F2 inh: inhibitors of human COUP-TFII (NR2F2) | HEK293T NGFI-A luciferase reporter, luminescence | inhibition, % at 8.6 µM | 370,000 compounds, 0.7% hits;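 active means inhibition above a per-plate cutoff, mean inhibition of test wells between control levels plus 3 SD, cut at about 38% in these data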;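 further: cells cotransfected with COUP-TFII expression vector driving the NGFI-A reporter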
Target sequence (P24468 whole entry, looked up): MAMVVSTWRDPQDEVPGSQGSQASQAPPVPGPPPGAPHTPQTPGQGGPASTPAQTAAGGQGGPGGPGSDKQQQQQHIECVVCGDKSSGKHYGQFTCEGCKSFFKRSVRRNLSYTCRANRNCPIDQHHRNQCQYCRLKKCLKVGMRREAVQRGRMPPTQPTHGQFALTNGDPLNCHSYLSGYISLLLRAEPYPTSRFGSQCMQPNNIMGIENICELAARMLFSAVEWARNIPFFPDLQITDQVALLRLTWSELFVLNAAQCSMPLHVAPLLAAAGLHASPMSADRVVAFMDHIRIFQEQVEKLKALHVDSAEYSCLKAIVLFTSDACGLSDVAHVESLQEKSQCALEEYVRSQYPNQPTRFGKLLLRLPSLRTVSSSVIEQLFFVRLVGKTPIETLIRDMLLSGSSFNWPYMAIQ
SRC2 inh: inhibits human steroid receptor coactivator 2. Q15596. inhibition, % at 9 µM. HEK293 GAL4-SRC2 luciferase reporter, luminescence. 370,000 compounds, 0.17% hits;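 active means inhibition above the mean inhibition of all tested compounds plus 3 SD, set per campaign, cut at about 52% in these data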
NCOA3 inh: inhibits human SRC3 coactivator. HEK293 GAL4-SRC3 luciferase reporter, luminescence. inhibition, % at 3.6 µM. 360,000 compounds, 0.17% hits;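 active means inhibition above a per-campaign cutoff, the mean of all compounds plus 3 SD, cut at about 60% in these data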;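 further: higher means less SRC3-driven luciferase light from the GAL4 reporter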
LRH-1 inv ag: NR5A2 inverse agonism in reporter assay | O00482 | HEK293T StAR-luciferase reporter, LRH-1 transfected, 24 h | inhibition, % at 3.6 µM | 360,000 compounds, 0.13% hits;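 active means inhibition above the mean inhibition of all tested compounds plus 3 SD, cut at about 73% in these data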
NCOA1 inh: inhibits human SRC1 coactivator | Q15788 | HEK293 GAL4-SRC1 luciferase reporter, luminescence | inhibition, % at 3.6 µM | 360,000 compounds, 0.12% hits | AID 588354;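 active means inhibition above the campaign mean plus 3 SD, with each screening campaign given its own cutoff, cut at about 60% in these data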
Gli-Sufu antag: Gli-Sufu pathway antagonism. Sufu-KO-LIGHT fibroblasts, Gli luciferase reporter luminescence. 340,000 compounds, 0.74% hits. inhibition, % at 5 µM. AID 588413;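 active means inhibition above about 55%, limit read from the data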
Gli antag conf: confirmation of Gli-SUFU pathway antagonists | inhibition, % at 5 µM | Sufu-KO-LIGHT cells, Gli luciferase reporter, luminescence | AID 602428 | 2,500 compounds, 40% hits | shares compounds with Gli-Sufu antag;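 active means mean inhibition at 5 µM reaching about 45%, limit read from the data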
SufuKO cytotox: cytotoxicity counter-screen for Gli-SUFU antagonists. shares compounds with Gli-Sufu antag. Sufu-KO-LIGHT cells cytotoxicity, ATP luminescence. cytotoxicity, % at 5 µM. 2,500 compounds, 32% hits. AID 651994;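 active means mean cytotoxicity at 5 µM above about 25%, limit read from the data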;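 further: cells exposed to compound overnight for roughly 16 to 18 hours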
Wnt3a counter: Wnt3a reporter inhibition counter-screen | shares compounds with Gli-Sufu antag | Wnt-LIGHT cells, Wnt3a-driven luciferase reporter, luminescence | inhibition, % at 6.25 µM | 2,500 compounds, 20% hits;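 active means mean inhibition above about 25%, limit read from the data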
Gal4-VP16 ctr: inhibits VP16 reporter, flagging COUP-TFII antagonist hits; shares compounds with NR2F2 inh; inhibition, % at 8.5 µM; AID 687007; 2,500 compounds, 25% hits; HEK293 Gal4-VP16 luciferase reporter, luminescence; in the data active means inhibition above about 13%
NR2F2 inh conf: confirmation of human COUP-TFII (NR2F2) inhibitors. shares compounds with NR2F2 inh. HEK293 NGFI-A luciferase reporter, luminescence. inhibition, % at 8.5 µM. 2,500 compounds, 45% hits;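 active means mean inhibition over three repeats above a set limit taken from the earlier primary screen, cut at about 38% in these data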
Of the large screens only hits and unclear results are named; the others gave an inactive call (follow-up assays come after a bar, where shown).

Cc1ccc(NC(=O)c2ccc(S(=O)(=O)NCc3cccnc3)cc2)cc1C	none
CC1(C)CC(N2CCCC2)=CC(=[N+]2CCCC2)C1	NR2F2 inh 47, Gli-Sufu antag 82 | Gli antag conf 86 | SufuKO cytotox 34 | Wnt3a counter 35 | Gal4-VP16 ctr inactive | NR2F2 inh conf inactive
CN(Cc1ccc(OCC(O)CN2CCCCC2)cc1)Cc1ccnc2ccccc12 (stereo not drawn)	NR2F2 inh 59, Gli-Sufu antag 65 | Gli antag conf 46 | SufuKO cytotox inactive | Wnt3a counter inactive | Gal4-VP16 ctr inactive | NR2F2 inh conf 44
Brc1ccc(-c2csc3[n+]2CCCCC3)cc1	none
Fc1ccc(-n2nnnc2-c2cnc(-c3cccs3)nc2C(F)(F)F)cc1	NR2F2 inh 52.9 | Gli antag conf 56.1 | SufuKO cytotox 30.6 | Wnt3a counter inactive | Gal4-VP16 ctr inactive | NR2F2 inh conf 38.5
CC1(C)CC(N2CCN(Cc3ccccc3)CC2)=CC(=[N+]2CCCCC2)C1	NR2F2 inh 53, Gli-Sufu antag 79 | Gli antag conf 85 | SufuKO cytotox 34 | Wnt3a counter 39 | Gal4-VP16 ctr inactive | NR2F2 inh conf inactive
CCC(C)(C)c1ccc(Oc2ccc(N)cc2)cc1	NR2F2 inh 95, SRC2 inh 91, NCOA3 inh 77, NCOA1 inh 68, Gli-Sufu antag 74 | Gli antag conf 83 | SufuKO cytotox 31 | Wnt3a counter 105 | Gal4-VP16 ctr 91 | NR2F2 inh conf 98
Cc1ccc(C(=O)Nc2cccc3ccccc23)cc1	none
CC1(C)CC(=O)C=C(c2ccc(COC(=O)c3ccc(Br)cc3)cc2)C1=O	none (no result: NCOA3 inh, LRH-1 inv ag, NCOA1 inh, Gli-Sufu antag)
Cc1ccc2nc(-c3cc(-c4ccccc4)no3)cn2c1	none
CN(Cc1ccc(OC(F)F)cc1)C(=O)c1cccc(S(=O)(=O)N2CCN(Cc3ccccc3)CC2)c1	NR2F2 inh 55, Gli-Sufu antag 58 | Gli antag conf 58 | SufuKO cytotox inactive | Wnt3a counter inactive | Gal4-VP16 ctr inactive | NR2F2 inh conf 42
FC(F)(F)c1nc(N2CCCC2)ncc1-c1nnnn1-c1ccc(Cl)cc1	NR2F2 inh 38.3 | Gli antag conf 53.9 | SufuKO cytotox 45.1 | Wnt3a counter inactive | Gal4-VP16 ctr inactive | NR2F2 inh conf inactive
Cc1nnsc1C(=O)NC1CCCc2c1cnn2-c1ccc(C(C)(C)C)cc1 (stereo not drawn)	NR2F2 inh 65.2, Gli-Sufu antag 62.4 | Gli antag conf 58.9 | SufuKO cytotox 53.1 | Wnt3a counter inactive | Gal4-VP16 ctr inactive | NR2F2 inh conf 66.2
N=c1ccn(CC(=O)c2ccc(-c3ccccc3)cc2)cc1	NR2F2 inh 58, NCOA3 inh 73, Gli-Sufu antag 82 | Gli antag conf 84 | SufuKO cytotox inactive | Wnt3a counter 30 | Gal4-VP16 ctr inactive | NR2F2 inh conf 54
COc1ccc(CNc2ncnc3c2[nH]c2ccccc23)cc1	NR2F2 inh 45 | Gli antag conf 64 | SufuKO cytotox inactive | Wnt3a counter inactive | Gal4-VP16 ctr inactive | NR2F2 inh conf inactive
CCCCNC(=S)Nc1cccc2cnccc12	none
Cc1ccc(C(=O)NC2CCCCN(Cc3ccc(Cl)cc3)C2=O)c(C)c1 (stereo not drawn)	none (no result: NCOA3 inh, LRH-1 inv ag, NCOA1 inh, Gli-Sufu antag)
O=C(CCc1c[nH]c2ccccc12)Nc1ccc(Oc2cccnc2)cc1	none (no result: NCOA3 inh, LRH-1 inv ag, NCOA1 inh, Gli-Sufu antag)
Cc1ccccc1CS(=O)(=O)Cc1ccc(C(=O)NCc2ccco2)o1	none | Gli antag conf inactive | SufuKO cytotox inactive | Wnt3a counter inactive
OC(CN1CCCCCC1)CN(c1ccccc1)c1ccccc1 (stereo not drawn)	none | Gli antag conf inactive | SufuKO cytotox inactive | Wnt3a counter inactive
O=C(NCc1ccccc1)N1CCC(c2nc3ccc(Cl)cc3[nH]2)CC1	none (no result: NCOA3 inh, LRH-1 inv ag, NCOA1 inh, Gli-Sufu antag)
Cc1ncoc1C(=O)NC1CCCc2c1cnn2-c1ccc(C(C)(C)C)cc1 (stereo not drawn)	NR2F2 inh 60.3 | Gli antag conf 45.1 | SufuKO cytotox inactive | Wnt3a counter inactive | Gal4-VP16 ctr inactive | NR2F2 inh conf 65.3
Fc1ccc2[nH]c3c(NCc4ccccc4)ncnc3c2c1	NR2F2 inh 55, Gli-Sufu antag 60 | Gli antag conf 68 | SufuKO cytotox inactive | Wnt3a counter 34 | Gal4-VP16 ctr inactive | NR2F2 inh conf 38
O=C(N/N=C/c1c[nH]c2ccccc12)c1[nH]c2ccc(Br)cc2c1-c1ccccc1	none
O=S(=O)(c1ccc(Cl)cc1)N1CCN(c2ncnc3sccc23)CC1	NR2F2 inh 46.6 | Gli antag conf 46.5 | SufuKO cytotox inactive | Wnt3a counter 35.0 | Gal4-VP16 ctr inactive | NR2F2 inh conf inactive
COc1cccc(CN(C)C(=O)c2cccc(S(=O)(=O)N3CCN(c4ccc(F)cc4)CC3)c2)c1OC	NR2F2 inh 59 | Gli antag conf 50 | SufuKO cytotox 33 | Wnt3a counter inactive | Gal4-VP16 ctr inactive | NR2F2 inh conf 39
CCCCn1c(CN(C)Cc2ccccc2)nc2c1c(=O)n(C)c(=O)n2C	NR2F2 inh 40, Gli-Sufu antag 60 | Gli antag conf 52 | SufuKO cytotox inactive | Wnt3a counter inactive | Gal4-VP16 ctr inactive | NR2F2 inh conf inactive
Fc1ccc(-c2cn(-c3ccccc3)c3[n+]2CCS3)cc1	none
S=C(NCCc1ccccc1)Nc1cccc2cnccc12	NR2F2 inh 67 | Gli antag conf 58 | SufuKO cytotox inactive | Wnt3a counter 34 | Gal4-VP16 ctr inactive | NR2F2 inh conf 61
CCC1CCCCN1S(=O)(=O)c1ccc(NC(=O)c2ccncc2)cc1 (stereo not drawn)	NR2F2 inh 61, Gli-Sufu antag 58 | Gli antag conf inactive | SufuKO cytotox 41 | Wnt3a counter inactive | Gal4-VP16 ctr inactive | NR2F2 inh conf 57
COc1ccc(Cc2nnc(N/N=C/c3ccc(Br)cc3)[nH]c2=O)cc1OC	none
Cc1ccc(/C=N/Nc2cccc(C(=O)O)c2)s1	none
